The source of these data is PubChem BioAssay (EPA / NIEHS).

Each structure is given as a SMILES string. Several values for one entry are separate records, joined by “and”; a condition that tells them apart may be missing. Equal entries are not always repeated. More than one record can exist for a structure, and the calls need not agree. Activity calls are given as the source filed them. The calls were made as follows: active = hit-call score of the fitted dose curve at least 0.9, where 1 is the maximum; inactive = score below 0.9.

A short description of assay [1]: ATG_CRE_CIS: Attagene CIS-FACTORIAL HepG2 Assay for human cAMP Responsive Element (CRE) binding protein 3 (AID 2282926). Particulars: HepG2 CRE cis-reporter, Attagene multiplexed mRNA; actives raise or lower the signal. The gist of the method:
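Induced reporter mRNA from a CRE cis element, measured in HepG2 among many multiplexed units at 24 h. Detection used RT-PCR plus capillary electrophoresis of fluorescent fragments; DMSO served as negative control.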

For assay [2], the target named is CCAAT/enhancer-binding protein beta (Homo sapiens) (UniProt P17676). Briefly: ATG_C_EBP_CIS: Attagene CIS-FACTORIAL HepG2 Assay for human CCAAT/Enhancer Binding Protein (C/EBP) beta (AID 2282927). Particulars: HepG2 Attagene cis-factorial transcription factor reporter; actives raise or lower the signal. The gist of the method: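 HepG2 transiently transfected with multiplexed reporter units under cis-regulatory promoters reporting endogenous C/EBPb activity. After 24 h exposure, reporter mRNA assayed by RT-PCR, fluorescent labelling, HpaI digestion and capillary electrophoresis; bidirectional fitting versus DMSO.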

The nature of assay [3]: ATG_CMV_CIS: Attagene CIS-FACTORIAL HepG2 Assay for human CMV (Internal Marker) (AID 2282928).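 Also: endpoint acts as a background internal control marker rather than a target.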 Particulars: HepG2 CMV promoter reporter, transcription factor profiling; actives raise or lower the signal. The gist of the method: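 24 h chemical treatment, HepG2 with transient multi-reporter transfection; RNA → oligo(dT) RT → PCR → 6-FAM extension → HpaI digest → CE fluorescence. Bidirectional fit, DMSO negative control.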

Assay [4] in a line: ATG_DR4_LXR_CIS: Attagene CIS-FACTORIAL HepG2 Assay for human Liver X Receptor (LXR), DR4 submotif (AID 2282929). Particulars: HepG2 Attagene DR4 cis-reporter, mRNA transcription; actives raise or lower the signal. In a few lines: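 Endogenous factor activity at a DR4 cis-element is read as reporter mRNA in transiently transfected HepG2 cells. Exposure lasts 24 h; transcripts are amplified, fluorescently labelled and sized by capillary electrophoresis, with DMSO as baseline.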

Assay [5] addresses Aryl hydrocarbon receptor (Homo sapiens) (UniProt P35869). Briefly: ATG_Ahr_CIS: Attagene CIS-FACTORIAL HepG2 Assay for human Aryl Hydrocarbon Receptor (Ahr) (AID 2282930). Particulars: HepG2 AhR cis-factorial reporter transcription; actives raise or lower the signal. The gist of the method: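 HepG2 cells transiently transfected with cis-element-driven multiplexed reporter units; endogenous AhR activity read as reporter mRNA 24 h after dosing, via RT-PCR, 6-FAM labelling, HpaI digestion and capillary electrophoresis. Bidirectional fit relative to DMSO.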

Assay [6] is described as follows: ATG_AP_1_CIS: Attagene CIS-FACTORIAL HepG2 Assay for human Activator Protein 1 (AP-1) (AID 2282931). Particulars: HepG2 Attagene cis-factorial AP-1 reporter mRNA; actives raise or lower the signal. In a few lines:
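Fluorescence of labelled PCR fragments separated by capillary electrophoresis gives reporter mRNA levels. HepG2 with transfected cis-regulated reporter units, 24 h exposure; DMSO serves as baseline for bidirectional curve fits.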

The nature of assay [7]: ATG_AP_2_CIS: Attagene CIS-FACTORIAL HepG2 Assay for human Activator Protein 2 (AP-2) (AID 2282932). As to conditions: HepG2 AP-2 cis-reporter, Attagene transcription factor profiling; actives raise or lower the signal. In a few lines: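 Read-out: fluorescent reporter mRNA via RT-PCR and capillary electrophoresis, 24 h post-dose in transiently transfected HepG2. Endogenous factors drive cis-promoter reporters; gain or loss of signal fitted bidirectionally against DMSO.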

A short description of assay [8]: ATG_BRE_CIS: Attagene CIS-FACTORIAL HepG2 Assay for human Bone Morphogenetic Protein (BMP) Response Element (BRE) (AID 2282933). As to conditions: HepG2 BMP response element reporter, Attagene transcription factor profiling; actives raise or lower the signal. In a few lines: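 Gain- or loss-of-signal was derived by bidirectional fitting against DMSO controls. The signal came from reporter mRNA, measured by RT-PCR and capillary electrophoresis, in HepG2 cells transiently carrying multiple reporter units and dosed for 24 h.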

Assay [9] addresses Retinoic acid receptor alpha (Homo sapiens) (UniProt P10276). In words: ATG_DR5_RAR_CIS: Attagene CIS-FACTORIAL HepG2 Assay for human Retinoic Acid Receptor Alpha (RARE), DR5 submotif (AID 2282934).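 As to AC50: reporter responds to endogenous RAR alpha beta and gamma in HepG2 not RARA alone.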 As to conditions: HepG2 Attagene cis-factorial RARE DR5 reporter, mRNA; actives raise or lower the signal. In a few lines: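 HepG2 cells transiently transfected with multiplexed reporter units; DR5 cis-element drives reporter through endogenous transcription factors. After 24 h dosing, reporter mRNA quantified by RT-PCR, fluorescent labeling, HpaI digestion and capillary electrophoresis; bidirectional fitting versus DMSO.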

Assay [10] is described as follows: ATG_E_Box_CIS: Attagene CIS-FACTORIAL HepG2 Assay for human Enhancer Box (E-box) (AID 2282936). As to conditions: HepG2 E-box cis-reporter transcription, actives raise or lower the signal. In a few lines: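 Transiently transfected HepG2, endogenous TF-driven reporters, 24 h dosing. Readout: RT-PCR plus capillary electrophoresis of fluorescent reporter fragments. Gain or loss of signal fitted bidirectionally against DMSO baseline.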

Assay [11] is described as follows: ATG_M_61_CIS: Attagene CIS-FACTORIAL HepG2 Assay for M61 Transcription Factor (Internal Marker) (AID 2282937). Particulars: HepG2 Attagene CIS-FACTORIAL M61 internal marker reporter; actives raise or lower the signal. In a few lines: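 This endpoint serves as an internal background control within a multiplexed HepG2 cis-reporter panel. Cells are exposed for 24 h; reporter mRNA is amplified, fluorescently labelled and sized by capillary electrophoresis, with DMSO as negative control.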

The nature of assay [12]: ATG_EGR_CIS: Attagene CIS-FACTORIAL HepG2 Assay for human Early Growth Response 1 (EGR1) (AID 2282938). As to conditions: HepG2 Attagene CIS-FACTORIAL EGR reporter mRNA; actives raise or lower the signal. The gist of the method: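 HepG2, transient MRTU transfection (cis promoters), 24 h compound. RNA → RT (oligo-dT) → PCR → 6-FAM labelling → HpaI cut → CE fluorescence. Bidirectional fit, DMSO baseline.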

The nature of assay [13]: ATG_M_19_CIS: Attagene CIS-FACTORIAL HepG2 Assay for M19 Transcription Factor (Internal Marker) (AID 2282939). As to conditions: HepG2 Attagene CIS-FACTORIAL M19 internal marker reporter; actives raise or lower the signal. In a few lines: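 Following a 24 h exposure, RNA from transfected HepG2 cells was reverse-transcribed, PCR-amplified with reporter-specific primers, end-labelled with 6-FAM and HpaI-digested before capillary separation. Values represent gain or loss versus DMSO.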

Assay [14] in a line: ATG_ERE_CIS: Attagene CIS-FACTORIAL HepG2 Assay for Estrogen Response Element (ERE) (AID 2282940). Particulars: HepG2 ERE cis-reporter, Attagene RNA transcript; actives raise or lower the signal. The gist of the method:
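HepG2, transient cis-reporter units, 24 h exposure. RNA isolated, oligo(dT) RT, reporter-specific PCR, FAM extension, HpaI cut, CE detection. Gain/loss-of-signal vs DMSO.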

The nature of assay [15]: ATG_Ets_CIS: Attagene CIS-FACTORIAL HepG2 Assay for human Erythroblast Transformation Specific (ETS) (AID 2282941). Particulars: HepG2 ETS cis-reporter transcription, actives raise or lower the signal. In a few lines:
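Cis-regulated reporter mRNA induction in HepG2 (transient transfection), 24 h exposure, RT-PCR plus capillary electrophoresis detection; DMSO serves as negative control and baseline.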

In assay [16] the target is Hepatocyte nuclear factor 3-beta (Homo sapiens) (UniProt Q9Y261). In words: ATG_FoxA2_CIS: Attagene CIS-FACTORIAL HepG2 Assay for human Forkhead box A2 (FOXA2) (AID 2282942). As to conditions: HepG2 cis-reporter transcription factor activity, 24 h; actives raise or lower the signal. The gist of the method:
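Cells: HepG2, transient multiplex reporter transfection. Exposure 24 h. Detection: reporter-specific RT-PCR, fluorescent labelling, restriction digest, capillary electrophoresis. Analysis: bidirectional curve fit, DMSO as negative control.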

Assay [17] is described as follows: ATG_FoxO_CIS: Attagene CIS-FACTORIAL HepG2 Assay for human Forkhead box O (FoxO) (AID 2282943). Particulars: HepG2 Attagene cis-reporter, FoxO element, mRNA; actives raise or lower the signal. The gist of the method:
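HepG2 cells transiently transfected with cis-element-driven reporter units report endogenous FoxO activity. After 24 h chemical exposure, reporter mRNA quantified by RT-PCR, fluorescent labeling, HpaI digestion and capillary electrophoresis; bidirectional fit versus DMSO.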

Assay [18] is described as follows: ATG_GATA_CIS: Attagene CIS-FACTORIAL HepG2 Assay for human GATA Binding Protein (AID 2282944). As to conditions: HepG2 GATA cis-element reporter, Attagene multiplex mRNA; actives raise or lower the signal. The gist of the method:
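DMSO serves as negative control and baseline for bidirectional fitting of reporter mRNA changes. HepG2 cells bearing transiently transfected cis-promoter reporters were exposed 24 h; transcripts detected via RT-PCR and capillary electrophoresis.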

A short description of assay [19]: ATG_GLI_CIS: Attagene CIS-FACTORIAL HepG2 Assay for human Zinc Finger Protein GLI1 (AID 2282945). Particulars: HepG2, Attagene cis-factorial reporter mRNA, GLI element; actives raise or lower the signal. In a few lines:
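Transiently transfected HepG2 cells report endogenous transcription factor activity via cis-element-driven reporter units. After 24 h compound exposure, reporter mRNA was measured by RT-PCR with capillary electrophoresis; bidirectional fitting against DMSO baseline.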

The target of assay [20] is Transcription factor E2F1 (Homo sapiens) (UniProt Q01094). Briefly: ATG_E2F_CIS: Attagene CIS-FACTORIAL HepG2 Assay for human E2F Transcription Factor 1 (AID 2282935). As to conditions: HepG2 Attagene cis-reporter, E2F reporter RNA transcripts; actives raise or lower the signal. In a few lines: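 Transient MRTU transfection of HepG2; 24 h compound exposure; RNA → oligo(dT) RT → PCR → FAM label → HpaI cut → CE fluorescence. Gain/loss of signal fit against DMSO.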
Transcription factor E2F1 (Homo sapiens), sequence (Q01094 whole entry, looked up): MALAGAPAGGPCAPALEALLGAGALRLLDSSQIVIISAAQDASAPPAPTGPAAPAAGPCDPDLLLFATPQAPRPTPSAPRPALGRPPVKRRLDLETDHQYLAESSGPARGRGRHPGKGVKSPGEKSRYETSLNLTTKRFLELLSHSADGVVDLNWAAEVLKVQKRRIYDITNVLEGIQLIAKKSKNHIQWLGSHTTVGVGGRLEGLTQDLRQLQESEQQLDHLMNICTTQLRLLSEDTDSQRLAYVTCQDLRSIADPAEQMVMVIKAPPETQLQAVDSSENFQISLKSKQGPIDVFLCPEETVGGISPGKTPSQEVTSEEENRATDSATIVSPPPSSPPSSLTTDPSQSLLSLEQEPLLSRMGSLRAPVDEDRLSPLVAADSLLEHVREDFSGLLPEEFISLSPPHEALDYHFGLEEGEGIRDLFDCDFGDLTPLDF

CCAAT/enhancer-binding protein beta (Homo sapiens), sequence (P17676 whole entry, looked up): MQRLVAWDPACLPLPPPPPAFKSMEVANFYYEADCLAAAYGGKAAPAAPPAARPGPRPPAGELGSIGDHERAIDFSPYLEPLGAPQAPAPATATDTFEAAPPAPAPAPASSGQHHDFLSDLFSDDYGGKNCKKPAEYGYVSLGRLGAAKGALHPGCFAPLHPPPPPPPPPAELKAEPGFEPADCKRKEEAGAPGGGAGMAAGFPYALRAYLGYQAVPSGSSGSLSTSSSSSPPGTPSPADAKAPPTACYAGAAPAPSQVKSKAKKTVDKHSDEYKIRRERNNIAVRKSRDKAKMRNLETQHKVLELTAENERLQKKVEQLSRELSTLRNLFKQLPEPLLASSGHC
Aryl hydrocarbon receptor (Homo sapiens), sequence (P35869 whole entry, looked up): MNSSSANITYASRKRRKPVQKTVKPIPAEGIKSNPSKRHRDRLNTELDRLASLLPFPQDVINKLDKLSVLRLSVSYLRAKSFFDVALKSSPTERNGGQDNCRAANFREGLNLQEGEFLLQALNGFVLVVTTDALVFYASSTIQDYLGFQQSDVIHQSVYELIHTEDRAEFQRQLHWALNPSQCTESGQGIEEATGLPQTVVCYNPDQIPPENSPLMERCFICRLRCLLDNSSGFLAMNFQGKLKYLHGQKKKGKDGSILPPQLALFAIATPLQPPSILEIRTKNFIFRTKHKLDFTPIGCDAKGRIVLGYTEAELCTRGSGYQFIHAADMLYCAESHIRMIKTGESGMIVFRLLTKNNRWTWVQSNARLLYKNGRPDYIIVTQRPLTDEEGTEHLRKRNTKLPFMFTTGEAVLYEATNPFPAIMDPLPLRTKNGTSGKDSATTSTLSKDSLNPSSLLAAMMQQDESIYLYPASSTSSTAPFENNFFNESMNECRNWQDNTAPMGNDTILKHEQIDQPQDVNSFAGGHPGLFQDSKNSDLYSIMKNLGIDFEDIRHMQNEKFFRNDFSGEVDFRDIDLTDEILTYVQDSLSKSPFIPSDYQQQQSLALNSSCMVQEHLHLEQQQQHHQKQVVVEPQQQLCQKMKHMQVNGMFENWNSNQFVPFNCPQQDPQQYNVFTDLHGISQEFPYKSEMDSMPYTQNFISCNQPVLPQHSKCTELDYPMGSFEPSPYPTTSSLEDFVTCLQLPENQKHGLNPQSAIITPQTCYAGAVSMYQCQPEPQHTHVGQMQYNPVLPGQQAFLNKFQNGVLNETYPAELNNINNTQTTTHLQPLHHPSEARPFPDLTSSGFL
Hepatocyte nuclear factor 3-beta (Homo sapiens), sequence (Q9Y261 whole entry, looked up): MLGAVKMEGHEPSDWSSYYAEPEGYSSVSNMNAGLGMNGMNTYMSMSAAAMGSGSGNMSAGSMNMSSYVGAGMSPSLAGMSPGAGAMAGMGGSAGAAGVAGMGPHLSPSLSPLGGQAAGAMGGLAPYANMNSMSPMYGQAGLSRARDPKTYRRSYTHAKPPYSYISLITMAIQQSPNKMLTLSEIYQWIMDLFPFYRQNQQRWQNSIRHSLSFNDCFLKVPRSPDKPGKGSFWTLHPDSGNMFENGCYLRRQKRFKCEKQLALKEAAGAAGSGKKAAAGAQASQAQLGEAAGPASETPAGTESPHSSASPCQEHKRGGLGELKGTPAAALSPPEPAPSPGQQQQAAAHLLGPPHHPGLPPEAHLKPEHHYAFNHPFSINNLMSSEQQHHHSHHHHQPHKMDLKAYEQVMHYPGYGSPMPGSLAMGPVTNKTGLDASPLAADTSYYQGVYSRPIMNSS
Retinoic acid receptor alpha (Homo sapiens), sequence (P10276 whole entry, looked up): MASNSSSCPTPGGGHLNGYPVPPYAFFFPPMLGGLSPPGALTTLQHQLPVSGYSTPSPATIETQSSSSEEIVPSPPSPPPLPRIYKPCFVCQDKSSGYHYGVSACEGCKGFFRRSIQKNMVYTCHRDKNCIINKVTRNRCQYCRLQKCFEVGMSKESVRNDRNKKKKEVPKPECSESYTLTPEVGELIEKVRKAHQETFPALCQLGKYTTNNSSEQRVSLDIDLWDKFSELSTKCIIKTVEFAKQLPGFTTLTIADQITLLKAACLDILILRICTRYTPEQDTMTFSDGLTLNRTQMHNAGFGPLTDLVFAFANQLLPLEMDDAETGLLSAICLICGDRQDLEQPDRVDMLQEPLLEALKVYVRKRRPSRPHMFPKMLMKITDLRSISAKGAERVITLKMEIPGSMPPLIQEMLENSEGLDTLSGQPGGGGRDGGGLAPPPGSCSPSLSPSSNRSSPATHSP

For `O=C(O)c1cccc(C(=O)O)c1`, the result in assay [1], in [2], in assay [3], in assay [4], in assay [5] and in [6] was inactive. Moreover, the call in [7], in assay [8], in assay [9], in [10], in assay [11] and in assay [12] was inactive. Moreover, the outcome in assay [13], in [14], in assay [15], in assay [16], in assay [17] and in assay [18] was inactive. For the same compound, the outcome in assay [19] was inactive.

As for `CCCCCOC(C)=O`, the compound was classed as inactive in [1], in [2], in assay [3], in assay [4], in [5] and in [6]. In addition, the result in [7], in assay [8], in [9], in [10], in assay [11] and in assay [12] was inactive. Moreover, the compound was classed as inactive in assay [13], in assay [14], in assay [15], in [16], in [17] and in [18]. Further, the compound was classed as inactive in assay [19].

For `OC[C@H]1O[C@@](CO)(O[C@H]2O[C@H](CO)[C@@H](O)[C@H](O)[C@H]2O)[C@@H](O)[C@@H]1O`, the call in [1], in assay [2], in assay [3], in [4], in [5] and in [6] was inactive. For the same compound, the compound was classed as inactive in assay [7], in assay [8], in assay [9], in [10], in assay [11] and in [12]. The outcome in assay [13], in assay [14], in assay [15], in [16], in assay [17] and in assay [19] was inactive.

As to `FC(F)(F)C(F)(F)C(F)(F)C(F)(F)C(F)(F)C(F)(F)I`, the outcome in [1], in [2], in assay [3], in assay [4], in [5] and in assay [6] was inactive. The compound was called inactive in assay [7], in assay [8], in assay [9], in assay [20], in [10] and in assay [11]. The call in [12], in assay [13], in [15], in assay [16], in assay [17] and in [19] was inactive. In addition, the concentration at half-maximal activity (AC50) in assay [9] is 103000 nM (active); in [14] it was 24 µM (active) and 27.1 µM (active).

Consider `O=C(N[C@H](CO)[C@H](O)c1ccc([N+](=O)[O-])cc1)C(Cl)Cl`, for which the compound was called inactive in assay [1], in [2], in [3], in assay [4], in assay [5] and in assay [6]. Further, the outcome in [7], in assay [8], in [9], in assay [10], in [11] and in assay [12] was inactive. Also, the call in assay [13], in assay [14], in assay [15], in assay [16], in [17] and in assay [18] was inactive. Further, in assay [19], the call was inactive.

As for `COc1cc2c(c(OC)c1OC)-c1ccc(OC)c(=O)cc1[C@@H](NC(C)=O)CC2`, the compound was classed as inactive in [1], in assay [2], in [4], in [5], in assay [9] and in assay [20]. Also, the compound was classed as inactive in [11], in assay [12], in assay [13], in [14], in assay [15] and in [16]. Moreover, the call in assay [17], in assay [18] and in [19] was inactive. The AC50 in [3] was 70.3 nM (active); in assay [6], 123 nM (active); in assay [7] it was 61100 nM (active); in assay [8], 4600 nM (active); in assay [10] it was 592 nM (active).
